Pin1 inhibitor: inhibitors of human Pin1; Pin1 FP peptide displacement, HiFluor488, 10 min; Potency, µM (highest dose often 115 µM), most hits filed as inhibitors; Q13526; 390,000 tested, 0.009% active; active = well fitted inhibition curve with a large enough effect in the polarisation, with a control signal flat, not every such curve was filed as active; inconclusive = small, poorly fitted or top-dose-only effect, or effect the other way, or a change in a side signal; inactive = no such curve, though single readings can be large or run the other way; the % refers to the polarisation
KCNH2 3.1 inh: blocks the human KCNH2 3.1 channel isoform | U2OS KCNH2 3.1, thallium flux FluxOr; active compounds read low | AID 720553 | activity change, % (tested at about 1.8 µM) | 340,000 tested, 0.95% active;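 active = maximum activity change below -70%; inconclusive = maximum activity change from -70% to -50%; inactive = maximum activity change above -50%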;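 also: thallium influx rate constant from kinetic fluorescence after stimulation buffer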
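Thallium flux read-out: FluxOr dye with Red40 quencher in HBSS/HEPES, 45 min at RT. Rate constants from kinetic reads were normalized to positive and negative DMSO controls. Cells: U2OS virally expressing the 3.1 isoform.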
RGS4 inh: blocks human RGS4-accelerated GTP hydrolysis; AID 504845; 390,000 tested, 0.039% active; P49798; Transcreener GDP fluorescence polarization, RGS4-accelerated GTP hydrolysis; Potency, µM (series often up to 114 µM), usual class: inhibitors; also: nearly all actives have a fitted effect of over 75% in size
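MLSMR compounds (23 nl, pin-transferred) preincubated 10 min at room temperature with a 500nM (2x) first reagent, then RGS4 at 900nM (2x) plus Transcreener GDP mix added; fluorescence polarization (620/688 nm) read before and after 90 min at 30 °C.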
Tb PGK inh: blocks T. brucei phosphoglycerate kinase | P07378 | PGK/GAPDH coupled, Kinase-Glo luminescence, 60 min | Potency, µM (highest dose often 57.5 µM), actives largely listed as inhibitors | 380,000 tested, 0.043% active | AID 602233; also: nearly all actives have a fitted effect of over 60% in size
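Recombinant glycosomal PGK reaction used 1,3-bisphosphoglycerate generated in-well by GAPDH (100nM final) in 100mM TEA pH 7.6, 5mM MgCl2, 0.01% Tween-20. After 60 minutes at room temperature, ATP was read by Kinase-Glo Plus luminescence end-point.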
GCN5L2 inh: GCN5L2 (KAT2A) acetyltransferase inhibition. GCN5L2 HAT assay, ThioGlo1 CoA-SH fluorescence. 390,000 tested, 0.21% active. AID 504327. Q92830. Potency, µM (top dose mostly 58.9 µM), actives largely listed as inhibitors
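Titration-based screen in which CoA formation is detected via maleimide probe ThioGlo1 (50uM) turning fluorescent on thiol reaction; substrates H3(1-25) 75uM and acetyl-CoA 70uM, GCN5L2 20nM, 20 min incubation at room temperature.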
hERG WT inh: blocks the wildtype human KCNH2 potassium channel; Q12809; U2OS, BacMam KCNH2, thallium flux FluxOr; active compounds read low; activity change, % at 1.84 µM; 340,000 tested, 0.37% active;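 active = maximum activity change below -70%; inconclusive = maximum activity change between -70% and -50%; inactive = maximum activity change above -50%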
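U2OS cells transduced with wild-type KCNH2 virus are loaded with FluxOr dye for 45 min, and thallium flux is measured in kinetic reads before and after stimulation buffer. Rate constants are normalized to DMSO controls.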
Each line names hits and unclear results; the compound was inactive in the other large screens; ! = not confirmed by another sample. An excerpt weighted towards active compounds, which were near 1.2% of everything screened. Unless noted, calls follow the shape of the dose curve; as a rule, active = well fitted curve in the direction sought with a large enough effect; inconclusive = small, poorly fitted or top-dose-only effect, or another doubt; inactive = no such curve, though single readings can be large; an effect the other way counts as inactive or inconclusive.

CC(=O)c1ccccc1OCC(O)CN1CCN(C(c2ccccc2)c2ccccc2)CC1 (configuration not stated)	KCNH2 3.1 inh -84.8, hERG WT inh -74.3
O=C(Nc1ncc2c(n1)-c1ccccc1CC2)c1cccc(Cl)c1	GCN5L2 inh 3.16µM
O=C(Cn1cc(CNC(=O)c2ccccc2)nn1)Nc1cc(C(F)(F)F)ccc1Cl	none (no result: KCNH2 3.1 inh, RGS4 inh, Tb PGK inh, GCN5L2 inh, hERG WT inh)
CCCCn1c2c(c(=N)c3c1CCC3)CCC2	none
COc1ccccc1NC(=O)C1=C(C)Nc2nc(SCc3cccc(F)c3)nn2C1c1ccc(C(=O)O)cc1 (configuration not stated)	none (no result: KCNH2 3.1 inh, hERG WT inh)
COc1ccc(C)cc1NC(=O)CN1CCN(c2ccccc2F)CC1	RGS4 inh inconclusive
Cc1ccc(NC(=O)CN2C(=O)S/C(=C/c3ccc(-c4cc(C(=O)O)ccc4C)o3)C2=O)cc1C	Pin1 inhibitor inconclusive, RGS4 inh inconclusive, Tb PGK inh 20µM
O=C1c2ccccc2C(=O)N1CC(O)CNc1ccc(Br)cc1 (configuration not stated)	none
CC1CCCCN1S(=O)(=O)c1ccc(C(=O)Nc2sccc2C(N)=O)cc1 (configuration not stated)	KCNH2 3.1 inh -96.0
CCC(C)Sc1ccc(-c2nc3cnccn3c2NC2CCCCC2)cc1 (configuration not stated)	GCN5L2 inh 28.2µM (no result: KCNH2 3.1 inh, hERG WT inh)
CCn1c2c(c(=N)c3c1CCC3)CCC2	KCNH2 3.1 inh -88
O=C1NC(=O)c2cc(Nc3ccccc3)c(Nc3ccccc3)cc21	RGS4 inh 18.9µM (no result: Pin1 inhibitor, KCNH2 3.1 inh, Tb PGK inh, hERG WT inh)
COc1ccc2sc(N(Cc3cccnc3)C(=O)c3ccc4c(c3)OCCO4)nc2c1	none (no result: KCNH2 3.1 inh, hERG WT inh)
CCc1ccccc1NC(=O)c1cc(S(=O)(=O)N(CC)c2ccccc2)ccc1F	none (no result: KCNH2 3.1 inh, hERG WT inh)
CCCN(CC1CC1)C(=O)CCc1nnc(CCc2c[nH]c3ccccc23)o1	KCNH2 3.1 inh -98
CN1CCN(c2ncc3nc(CCc4ccccc4)c(=O)n(C)c3n2)CC1	none (no result: Pin1 inhibitor, KCNH2 3.1 inh, RGS4 inh, Tb PGK inh, hERG WT inh)
COc1ccc(OC)c(NC(=O)c2nc(SCc3ccc(F)cc3)ncc2Cl)c1	none (no result: KCNH2 3.1 inh, hERG WT inh)
CCCCC/C=C\CC(O)/C=C/c1cccc(CC(O)CCCCO)n1 (configuration not stated)	RGS4 inh inconclusive (no result: Pin1 inhibitor, KCNH2 3.1 inh, Tb PGK inh, hERG WT inh)
COc1ccccc1CNC(=O)CN1C(=O)NC2(CCCc3sccc32)C1=O (configuration not stated)	hERG WT inh -236.3
N/C(=N\OC(=O)c1cccs1)c1ccccc1	Tb PGK inh inconclusive (no result: KCNH2 3.1 inh)
O=c1[nH]sc2ccccc12	GCN5L2 inh 8.9µM
CCCN(CCC)CC(O)COc1ccc([N+](=O)[O-])cc1 (configuration not stated)	KCNH2 3.1 inh inconclusive, hERG WT inh -75
CCOc1ccc(NC(=O)CSc2nnnn2C2CCCC2)cc1	KCNH2 3.1 inh -198.6, hERG WT inh -142.1
CCOC(=O)c1ccc(NC(=O)CSc2nnnn2C2CCCCC2)cc1	none
COc1ccc(NC(=O)N2CCC(n3nnc4cc(C)ccc43)CC2)cc1	none
Cc1cc(N2CCN(c3ccc([N+](=O)[O-])c4cccnc34)CC2)c2ccccc2n1	KCNH2 3.1 inh -102.5, hERG WT inh -107.9
O=NN(CCCl)C(=O)NC1CCCCC1	none (no result: Pin1 inhibitor, KCNH2 3.1 inh, RGS4 inh, Tb PGK inh, hERG WT inh)
CN(Cc1ccno1)Cc1cn(Cc2ccccc2)nc1-c1ccc2c(c1)OCO2	KCNH2 3.1 inh -94.9
O=C(c1ccc2c(c1)CCN2S(=O)(=O)c1ccc(Cl)cc1)N1CCN(c2ccccc2F)CC1	none (no result: KCNH2 3.1 inh, hERG WT inh)
CC(Oc1ccc(Br)cc1)C(=O)N1CCC(C(N)=O)CC1 (configuration not stated)	KCNH2 3.1 inh -71.0
CCc1ccc(S(=O)(=O)Nc2cccc(-c3ccc(N4CCOCC4)nn3)c2)cc1	none (no result: KCNH2 3.1 inh, hERG WT inh)

Screening data deposited in PubChem by National Center for Advancing Translational Sciences (NCATS).
